Our source for the growth values is PubChem BioAssay (NCI).

Among the test systems are T-47D breast; BT-549 breast; MDA-MB-435 melanoma; SW-620 colon; MCF7 breast; HCT-116 colon; HCC-2998 colon; KM12 colon.
What all share (assay): NCI-60 one-dose screen, 48 h (100 = growth as untreated, 0 = no growth, -100 = all killed)
Settings in all cases: 10 µM unless noted

About 83,000 compounds went through this panel and 20% of them were active in at least one assay; those are over-represented in the sample as a whole.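 How to read the values: 0–100, growth inhibition (40 = 60% inhibited); 0, no net growth; -100 to 0, cell death (-40 = 40% of starting cells died; -100 = all dead).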 Values without a mark were called inactive. Activity calls are given as the source filed them. How the source made its calls: active means growth percent below 10; inactive means the rest.

As to `O=C1c2ccccc2C(=O)c2c1oc1oc3c(c(=O)c21)c(=O)n(-c1ccccc1)c1ccccc31`, the growth was 4.47% (active) in the test with T-47D breast; 12.3% in the test on BT-549 breast; 87.8% with MDA-MB-435 melanoma; 18.6% in the test with SW-620 colon; 51.6% in the test with MCF7 breast; 41.7% with HCT-116 colon. Moreover, the growth with HCC-2998 colon is 42.9%; in the test on KM12 colon it was 18.9%.

Regarding `COc1ccc(C(=O)c2cc(OC)c(OC)c(OC)c2)cc1/C=C/C(=O)c1ccc(OC)c(OC)c1`, the growth is 35.2% in the test on T-47D breast; 36.5% in the test on BT-549 breast; 20% in the test on MDA-MB-435 melanoma; 9.37% (active) in the test on SW-620 colon; 17.3% in the test with MCF7 breast; 10.4% in the test on HCT-116 colon. For the same compound, the growth in the test with HCC-2998 colon is 45.9%; with KM12 colon, 9.37% (active).

Take `Cc1ccc(C(=O)c2sc3nc4c(cc3c2N)CCCC4)c(C)c1`: the growth in the test with T-47D breast was 35.4%; in the test on BT-549 breast, 55.8%; in the test with MDA-MB-435 melanoma, -44.5% (active); in the test with SW-620 colon, 30.3%; in the test with MCF7 breast, 21%; in the test on HCT-116 colon, 25.3%. For the same compound, the growth with HCC-2998 colon is 39.6%; with KM12 colon it was 33.9%.

On to `Cc1cc(C)c(NC(=O)c2sc3nc4c(cc3c2N)CN(Cc2ccccc2)CC4)c(C)c1`, for which the growth in the test with T-47D breast was 27.4%; with BT-549 breast it was 52.2%; in the test on MDA-MB-435 melanoma, -18.6% (active); with SW-620 colon, 23.7%; with MCF7 breast, 17.6%; in the test on HCT-116 colon, 22.6%. Further, the growth is 62.3% in the test on HCC-2998 colon and 19.4% in the test with KM12 colon.

For `CCc1cccc(C)c1NC(=O)c1sc2nc3c(cc2c1N)C(=O)CCC3`, the growth in the test on T-47D breast is 24.4%; in the test with BT-549 breast it was 46.8%; with MDA-MB-435 melanoma it was -27.5% (active); with SW-620 colon, 28.7%; in the test on MCF7 breast, 20.3%; in the test with HCT-116 colon, 31.6%. Besides, the figures for the growth with HCC-2998 colon and with KM12 colon were 10.2% and 19%, respectively.

`CC1CCN(C(=O)CSc2nc3sc4c(c3c(=O)[nH]2)CCCC4)CC1`: the growth is 102% in the test with T-47D breast; 95.2% in the test with BT-549 breast; 95.6% with MDA-MB-435 melanoma; 108% with SW-620 colon; 109% in the test on MCF7 breast; 112% with HCT-116 colon. Besides, the growth in the test on HCC-2998 colon and in the test on KM12 colon was 120% throughout.

Consider `O=C(/C=C/c1ccccc1)n1c(-c2ccc(Cl)cc2)nc2ccccc21`, for which the growth with T-47D breast was -4.25% (active); with BT-549 breast it was -50.5% (active); in the test with MDA-MB-435 melanoma, -44.3% (active); in the test with SW-620 colon, -55.1% (active); with MCF7 breast, 10.3%; in the test with HCT-116 colon it was -71.5% (active). For the same compound, the growth is 5.08% (active) with HCC-2998 colon and -62.9% (active) with KM12 colon.

As for `O=C(CN1CCOCC1)Nc1ccc(-c2nc3ccccc3s2)cc1`, the growth was 93.3% in the test on T-47D breast; 104% with BT-549 breast; 108% in the test on MDA-MB-435 melanoma; 108% in the test on SW-620 colon; 48.8% with MCF7 breast; 96.1% with HCT-116 colon. The growth with HCC-2998 colon was 88%; in the test on KM12 colon it was 107%.

For `CC(C)C[C@H](NC(=O)[C@H](Cc1ccccc1)n1ccc(N2CCCCC2)cc1=O)B(O)O`, the growth in the test with T-47D breast is -20.4% (active); in the test with BT-549 breast, 31.3%; in the test with MDA-MB-435 melanoma it was -66% (active); in the test with SW-620 colon, 6.5% (active); with MCF7 breast, 31.3%; in the test on HCT-116 colon, 2.64% (active). Also, the growth is -36.9% (active) in the test with HCC-2998 colon and 1.6% (active) with KM12 colon.

For `Cc1ccc(S(=O)(=O)OCC(=O)Nc2ccc(C(=O)O)c(O)c2)cc1`, the growth was 106% with T-47D breast; 89.2% in the test with BT-549 breast; 114% in the test with MDA-MB-435 melanoma; 105% with SW-620 colon; 105% in the test with MCF7 breast; 96.2% with HCT-116 colon. Further, the growth in the test with HCC-2998 colon was 87.6%; in the test on KM12 colon, 110%.

Regarding `Nc1ccccc1C#C/C=C\C#Cc1cccc(O)c1`, the growth was 55.2% with T-47D breast; 44.8% in the test with BT-549 breast; 6.89% (active) with MDA-MB-435 melanoma; 32.4% in the test on SW-620 colon; 35.9% in the test on MCF7 breast; 42.3% in the test with HCT-116 colon. In addition, the values for the growth in the test with HCC-2998 colon and in the test with KM12 colon were 41.3% and 27.9%, respectively.

As for `COc1ncc(-c2ccc3ncnc(Nc4cccc(Cl)c4)c3c2)cc1NS(=O)(=O)CCN1CCOCC1`, the growth was -10.6% (active) in the test on T-47D breast; -4.07% (active) in the test with BT-549 breast; 11.8% with MDA-MB-435 melanoma; 29.5% in the test on SW-620 colon; 7.16% (active) with MCF7 breast; 29.7% in the test with HCT-116 colon. Besides, the values for the growth in the test on HCC-2998 colon and in the test on KM12 colon were 18.9% and 26%, respectively.

As for `O=C(CNc1c(Cl)cccc1Cl)Nc1ccc(-c2nc3ccccc3s2)cc1`, the growth in the test on T-47D breast was -19% (active); in the test with BT-549 breast, 22%; in the test on MDA-MB-435 melanoma, 67.9%; in the test on SW-620 colon, 35.3%; in the test on MCF7 breast, 14.6%; in the test on HCT-116 colon, 29.9%. For the same compound, the values for the growth in the test with HCC-2998 colon and in the test with KM12 colon were 35.6% and 91.3%, respectively.

Take `COc1cc(/C=C/C(=O)c2ccc(NC(=O)CN3CCN(c4cc5c(cc4F)c(=O)c(C(=O)O)cn5C4CC4)CC3)cc2)cc(OC)c1OC`: the growth in the test on T-47D breast is 17.5%; in the test on BT-549 breast, -86.7% (active); with MDA-MB-435 melanoma, -1.52% (active); in the test on SW-620 colon it was 6.38% (active); with MCF7 breast, 26.5%; in the test on HCT-116 colon, -88.2% (active). Also, the growth in the test on HCC-2998 colon was -11.6% (active); in the test on KM12 colon, -65.1% (active).

Take `CCCCCC(=O)OCc1ccccc1`: the growth was 95.2% in the test on T-47D breast; 84.5% in the test with BT-549 breast; 96.3% in the test with MDA-MB-435 melanoma; 98.1% with SW-620 colon; 97.4% in the test with MCF7 breast; 93.8% in the test on HCT-116 colon. Besides, the growth is 96.9% in the test on HCC-2998 colon and 98.1% in the test on KM12 colon.

In the case of `O=C(CCCn1c(=O)c2sc3ccccc3c2n2nnc(-c3ccccc3)c12)NCCc1cnc[nH]1`, the growth in the test on T-47D breast was 4.62% (active); in the test on BT-549 breast it was 32.3%; with MDA-MB-435 melanoma it was -49.9% (active); with SW-620 colon, -11.1% (active); in the test with MCF7 breast it was -47.4% (active); in the test on HCT-116 colon, -86.6% (active). The growth was -42.6% (active) in the test with HCC-2998 colon and -7.92% (active) with KM12 colon.
